# Reference: the supplement of paper PMC6522484
# ± gives the standard deviation of the averaged measurements.
# Legend:
# [1] = system: DLD1; experiment: cell viability (CellTiter-Glo) relative to plate median (fraction of plate median); higher = more viable cells; conditions: 5 µM; treatment time 24 h; reporter: 7TFP
# Method in brief: (§1)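 Colorectal cancer cell lines stably carrying lentiviral TCF/Wnt firefly luciferase reporters (7TFP or TCF4/Wnt) were plated in 384-well plates and, 24 h later, given library compounds at a final 5 µM for 24 h. Firefly luciferase or CellTiterGlo luminescence was read on parallel plates with a Tecan F500 reader. Each well's signal was normalised to the plate median in webcellHTS2 (additive, without log transformation). Values are the mean of two independent replicates.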
# [2] = system: HCT116; experiment: as above; conditions: 5 µM; treatment time 24 h; reporter: TCF4/Wnt
# Method in brief: as §1
# [3] = system: SW480; experiment: as above; conditions: 5 µM; treatment time 24 h; reporter: 7TFP
# Method in brief: as §1
# [4] = system: DLD1; experiment: TCF/Wnt firefly luciferase reporter signal relative to plate median (fraction of plate median); higher = higher Wnt reporter signal; conditions: 5 µM; treatment time 24 h; reporter: 7TFP
# Method in brief: as §1
# [5] = system: SW480; experiment: as above; conditions: 5 µM; treatment time 24 h; reporter: 7TFP
# Method in brief: as §1
SMILES,cell viability [1],cell viability [2],cell viability [3],TCF/Wnt firefly luciferase reporter signal [4],TCF/Wnt firefly luciferase reporter signal [5]
Cn1c(=O)c2c(ncn2CC(O)CO)n(C)c1=O (stereo not given),0.916 ± 0.016,0.996 ± 0.049,0.989 ± 0.03,1.09 ± 0.14,1.09 ± 0.05
COc1cc(C)c2c(=O)cc(-c3ccccc3)oc2c1,0.991 ± 0.027,0.884 ± 0.083,1 ± 0.041,1.18 ± 0.092,1.14 ± 0.014
CC[C@H]1OC(=O)[C@H](C)[C@@H](O[C@H]2C[C@@](C)(OC)[C@@H](O)[C@H](C)O2)[C@H](C)[C@@H](O[C@@H]2O[C@H](C)C[C@H](N(C)C)[C@H]2O)[C@](C)(O)C[C@@H](C)C(=O)[C@H](C)[C@@H](O)[C@]1(C)O,1.01 ± 0.05,0.986 ± 0.034,1 ± 0.028,0.924 ± 0.09,0.874 ± 0.051
CN(C)c1ccc(C(=C2C=CC(=[N+](C)C)C=C2)c2ccc(N(C)C)cc2)cc1,0.703 ± 0.016,0.381 ± 0.17,0.679 ± 0.013,0.529 ± 0.091,0.465 ± 0.012
Cc1cc(O)c2c3c(ccc2c1)C(=O)c1c(O)cccc1C3=O [Tetrangulol],1.02 ± 0.065,0.985 ± 0.018,0.972 ± 0.015,0.978 ± 0.023,0.974 ± 0.035
